Test results: PubChem BioAssay AID463173 (ICCB-Longwood Screening Facility, Harvard Medical School, 2010)
The whole screen tested about 52,000 compounds, of which about 4,300 (8.3%) were called active. This is one part of a sample in which actives are shown more often than they occur. Values without a mark were called inactive. Cut-off read from the data, not from the text of the source: active = survival mostly below about 52% (no sharp cut-off); inactive = mostly above about 56%.

These compounds were tested on DeltatarO mutant (assay: growth inhibition of S. aureus wild type versus tarO mutant, primary screen, teichoic acid synthesis inhibitors, RN4220, OD600 (AID 463173)). Settings: OD600, 18 h, active compounds read low, screened at 18.75 µg/mL (by protocol).
With CCSc1nnc2c(n1)OC(c1ccc(OC)c(OC)c1)N(C(C)=O)c1ccccc1-2 (stereo unspecified) the survival was 53%. With Fc1ccc(NCc2ccccc2-c2nnc(-c3ccccc3Cl)o2)cc1 the survival was 88%. In the case of COc1ccc(-n2ccnc2SCC(=O)Nc2ccc3c(c2)OCO3)cc1, the survival is reported as 105%. For CC(=O)c1cccc(NC(=O)c2nc(-c3ccccc3)n(-c3cccc(C)c3)n2)c1, the survival was 64%. COC(=O)c1cc2occc2n1Cc1cccc(C)c1 was tested, and the survival was -6% (active). Compound CCN(CC)c1ccc(NC(=O)CN2CCN(c3ccccc3F)CC2)cc1 has a survival of 75%. In the case of CCc1cccc(C)c1NS(=O)(=O)c1cc2[nH]c(=O)c(=O)[nH]c2cc1C, the survival is reported as 80%. CC1=CC(C)C(/C=N/N=C(N)N)C(C)C1 (stereo unspecified) showed a survival of 71%. Compound CCC(=O)N1CCc2cc(S(=O)(=O)NC(Cc3ccccc3)C(=O)Nc3ccccc3C)ccc21 (stereo unspecified) has a survival of 118%. Cc1ccc(S(=O)(=O)Nc2nc3n(n2)C(c2ccc(F)cc2)C=C(c2ccccc2)N3)cc1 (stereo unspecified) was tested, and the survival was 29% (active). With CCCCN(C)C(=O)c1ccc2c(c1)N(Cc1ccc(F)cc1)C(=O)c1ccccc1S2(=O)=O the survival was 118%. Cc1nn(C)c(C)c1S(=O)(=O)N(CC(=O)N1CCN(c2ccccc2)CC1)c1ccc(C(C)C)cc1 was tested, and the survival was 79%. Compound COc1ccc(C)cc1NS(=O)(=O)c1c(C(=O)N2CCC(C)CC2)c(C)n(C)c1C has a survival of 89%. For Cc1ccc(-n2nc(C)c3c(C)cc(=O)n(CC(=O)N4CCCc5ccccc54)c32)cc1, the survival was 80%. Work on CCOC(=O)CSc1ncnc2sc3c(c12)CCC3 yielded a survival of 96%. C=CCc1cccc2cc(-c3nc4ccc(C(=O)O)cc4[nH]3)c(=O)oc12 was tested, and the survival was 92%. For Oc1cccc(C(Nc2ccccn2)c2ccc3cccnc3c2O)c1Cl (stereo unspecified), the survival was 26% (active). Compound Cc1ccc(NC(=O)C2CCN(S(=O)(=O)c3c(C)noc3C)CC2)cc1 has a survival of 105%. Compound O=C(c1cc2nc(-c3ccccc3)cc(C(F)(F)F)n2n1)N1CCCC1 has a survival of 78%. Compound CC(C)OC(=O)/C(C#N)=C/c1ccc(-c2ccc(Cl)c(Cl)c2)o1 has a survival of 72%. With CCC(=O)N1c2ccccc2C(C)(c2ccccc2)CC1(C)C (stereo unspecified) the survival was -8% (active). In the case of CCCc1nc2ccccc2n1CC(O)COc1ccc(C(=O)OC)cc1 (stereo unspecified), the survival is reported as 64%. c1ccc(Cc2nnc(SCc3nc(-c4cccs4)no3)n2-c2ccccc2)cc1 showed a survival of 56%. Cc1ccc(-c2nn(CC(=O)NC3CCCC3)c3c2cnc2ccc(F)cc23)cc1C gave a survival of 93%. For CCC(Sc1nc2nccnc2c(=O)n1Cc1ccc(F)cc1)C(=O)NC1CCCCC1 (stereo unspecified), the survival was 42% (active). Cc1c(NC(=O)c2cc([N+](=O)[O-])ccc2N2CCOCC2)cccc1-c1nc2ccccc2o1 showed a survival of 50%. CN(C(=O)C1CCCN(c2ncnc3c2nc2n3CCCCC2)C1)c1ccccc1F (stereo unspecified) gave a survival of 81%. Cc1ccccc1OC(=O)CSc1nnc(-c2ccc(F)cc2)o1 showed a survival of 63%. In the case of COc1ccc(Cn2ccc3nc(C)c(C(=O)N4CCN(c5ccccc5)CC4)cc3c2=O)cc1, the survival is reported as 85%. With COc1ccc(-c2cc3nc(-c4ccccc4)cc(C(F)(F)F)n3n2)cc1 the survival was 58%. Work on CC(=O)C1=C(c2ccc(Cl)c(Cl)c2)N(C(C)=O)n2c(nnc2-c2ccccc2)S1 yielded a survival of 94%. Cc1ccc(Nc2nc(C(=O)N3CCC(C)CC3)cs2)cc1 gave a survival of 91%. CCOC(=O)c1ccc(-n2c(C)nc3c(cnn3-c3ccc(Cl)cc3)c2=O)cc1 was tested, and the survival was 67%. With COc1cccc(CC(=O)Nc2ccc3nc(N4CCC(C)CC4)cc(C)c3c2)c1 the survival was 49%. In the case of COc1ccc(CCNC(=O)c2cc(-c3ccc(Cl)cc3)on2)cc1OC, the survival is reported as 64%. COc1ccccc1N1CCN(CCCNC(=O)Cn2ncc3c([nH]c4ccccc43)c2=O)CC1 gave a survival of 55%. COc1ccc(N2CCOCC2)cc1 showed a survival of 89%. For CCOC(=O)c1ccc2c(c1)N(CC#N)C(=O)C(C)(C)O2, the survival was 94%. Cc1ccc(NC(=O)Cn2c(SCc3cccc(F)c3)nc3ccncc32)c(C)c1 gave a survival of 83%. In the case of Cc1ccc(Cn2cc(C(=O)c3ccc4c(c3)OCO4)c(=O)c3cc(C)ccc32)cc1, the survival is reported as 59%. Cc1cccc(C(=O)Nc2ccc3nc(SCC(=O)N4CCCC4)sc3c2)c1 was tested, and the survival was 58%. With COc1ccc(NC(=O)CCNS(=O)(=O)c2cccc3nonc23)cc1 the survival was 50% (active). CC(C)(C)C1CCc2c(sc(NC(=O)c3cccc(Cl)c3)c2C(N)=O)C1 (stereo unspecified) showed a survival of 70%. COc1ccc(CNC(=O)c2cc3c(-c4ccccc4F)nn(C)c3s2)cc1 showed a survival of 61%. For CC(C)(C)C1CCc2onc(C(=O)Nc3sc4c(c3C#N)CCCC4)c2C1 (stereo unspecified), the survival was 105%. With O=C(Cn1c(=O)n2nc(-c3cccc(F)c3)nc2c2ccccc21)N1CCN(c2ccccc2F)CC1 the survival was 116%. CCc1ccccc1NC(=O)Cn1c(=O)n(Cc2ccccc2)c(=O)c2c(C)c(C(=O)N(C)C)sc21 was tested, and the survival was 67%. For Cn1ccc2cc(S(=O)(=O)N3CCN(C(=O)Nc4ccc(F)cc4F)CC3)ccc21, the survival was 70%. CCOc1cc(C(=O)Nc2ccncc2)cc(OCC)c1OCC showed a survival of 94%. With CCOC(=O)c1c(NC(=O)CS(=O)(=O)c2ccc(C)cc2)sc2c1CCC(C)C2 (stereo unspecified) the survival was 102%. In the case of COc1cc(Nc2nc(SCc3cccc(Cl)c3)nc3ccccc23)cc(OC)c1, the survival is reported as 37% (active). For COc1ccc(CCN=C(N)Nc2nc(C)cc(C)n2)cc1, the survival was 39% (active). O=C(Nc1ccc(Br)cc1)C1CCCN(S(=O)(=O)c2ccc(Br)s2)C1 (stereo unspecified) showed a survival of 82%. For O=C(Nc1ccc(F)cc1F)C1CCCN1S(=O)(=O)c1cccc2nsnc12 (stereo unspecified), the survival was 94%. N=c1n(CCN2CCCCC2)c2ccccc2n1CC(O)c1ccc2c(c1)OCO2 (stereo unspecified) showed a survival of 83%. Oc1ccc(NCc2ccccc2OCc2ccccc2)cc1 gave a survival of 61%. With Cc1ccc(NC(=O)c2cc(-c3ccc4c(c3)OCO4)on2)cc1 the survival was 75%. In the case of CCN=C1Sc2nc3ccc(OCC)cc3cc2CN1CCOC, the survival is reported as 104%. Cc1cc(C)c(Cn2c3ccccc3c3cnn(CC(=O)N4CCCCC4)c(=O)c32)c(C)c1 showed a survival of 126%. In the case of Cc1cc(OCCCn2c(CCNC(=O)C3CCCCC3)nc3ccccc32)ccc1Cl, the survival is reported as 4% (active). O=c1c(=O)n(Cc2c(F)cccc2Cl)ccn1Cc1ccccc1 gave a survival of 82%. O=C(CSc1ccc(-c2cccs2)nn1)Nc1ccccc1 gave a survival of 76%. With CCCOc1ccc(-c2nc(N3CCC(C)CC3)c3ccccc3n2)cc1 the survival was -1% (active). In the case of CCOC(=O)CN(Cc1ccccc1)C(C(=O)NC1CCCCC1)c1ccc(C)cc1 (stereo unspecified), the survival is reported as -3% (active). CCN(CC)S(=O)(=O)c1ccc2c(c1)N(CC(=O)N1CCN(c3ccc(F)cc3)CC1)C(=O)CO2 was tested, and the survival was 94%. For O=C(NCCc1ccc(Cl)cc1)c1ccc2c(c1)N(Cc1ccc(F)cc1)C(=O)CS2, the survival was 37% (active). For CCCCC1CCC(CCCC(C)CCC(=O)O)CC1 (stereo unspecified), the survival was -4% (active). In the case of CCOC(=O)c1cnc2c(ccc3ccccc32)c1Nc1ccc(OC)c(OC)c1, the survival is reported as 7% (active). Compound Cc1cc(F)ccc1S(=O)(=O)NCC(c1ccco1)S(=O)(=O)c1cccs1 (stereo unspecified) has a survival of 118%. Work on O=c1ccnc(NCCc2ccccc2)[nH]1 yielded a survival of 104%. Work on COc1ccc(-c2noc(CSc3nnc(-c4ccncc4)n3-c3ccc(OC)cc3)n2)cc1 yielded a survival of 92%. O=c1c2oc3ccccc3c2n(Cc2cccc(C(F)(F)F)c2)c(=O)n1Cc1ccc2c(c1)OCO2 gave a survival of 108%. NS(=O)(=O)c1ccc(CCNc2ncnc3c2cnn3-c2cccc(Cl)c2)cc1 showed a survival of 93%. CCOc1ccc(CN2CCN(C(=O)c3ccco3)CC2)cc1 gave a survival of 77%. With Cc1cccc(OCCSc2nnc(-c3cccs3)o2)c1 the survival was 58%. CN(CC(=O)Nc1ccc(F)cc1F)S(=O)(=O)c1cccc2nsnc12 gave a survival of 92%. With COc1cc(OC)c(NC(=O)N2CCN3CCCCC3C2)cc1Cl (stereo unspecified) the survival was 75%. In the case of CC(C)CCSc1nc2c(c(=O)n(C)c(=O)n2C)n1Cc1ccccc1Cl, the survival is reported as 34% (active). CC(C)N1CC(C(=O)Nc2ccccc2)CC1=O (stereo unspecified) was tested, and the survival was 73%. In the case of C=CCc1ccccc1OCCSc1nc(-c2ccc(C(C)(C)C)cc2)nc2cc(=O)[nH]n12, the survival is reported as 32% (active). In the case of CNC(=O)c1ccc2nc(Cc3ccccc3)oc2c1, the survival is reported as 37% (active). With Cc1ccc(C)c(CN2C(=O)C(O)(c3c(C)[nH]c4ccccc34)c3ccccc32)c1 (stereo unspecified) the survival was 51%. COc1ccc(N2CCN(C(=O)C3CCN(S(=O)(=O)c4cn(C)cn4)CC3)CC2)cc1 gave a survival of 69%. CCOc1ccc(C(=O)Nc2ccc(-c3nc4cc(C(C)C)ccc4o3)cc2)cc1Cl showed a survival of 65%. For Cc1ccc(CCNC(=O)CCSCc2ccccc2Cl)cc1, the survival was 20% (active). Cn1nnc2c(N3CCN(c4ccccc4)CC3)ncnc21 was tested, and the survival was 74%. CCOc1ccc(N2CC(NC(=O)c3ccc(Cl)cc3)CC2=O)cc1 (stereo unspecified) gave a survival of 73%. For O=C(Nc1cccc(-c2nc3ncccc3o2)c1)c1ccc(-c2cccc(Cl)c2Cl)o1, the survival was 79%. In the case of Cc1ccc(CNC(=O)NC2COc3ccccc3C2)cc1 (stereo unspecified), the survival is reported as 107%. CCN1CCN(CCCNC(=O)c2ccc3nc(Cc4ccccc4)oc3c2)CC1 showed a survival of 105%. With COc1cccc(CNC(=O)c2c(C)nn(-c3cccc(C)c3)c2-n2cccc2)c1 the survival was 81%. COc1ccc2c(c1)CC(C(=O)Nc1ccc(Br)c(C)c1)CO2 (stereo unspecified) gave a survival of 70%. Work on CCc1ccccc1NC(=O)CCS(=O)(=O)c1cccc2nonc12 yielded a survival of 74%. Compound O=C1c2cccc3cccc(c23)N1c1ccccc1 has a survival of 77%. With C=CCc1ccccc1OCCn1c(C2CC(=O)N(Cc3ccc(F)cc3)C2)nc2ccccc21 (stereo unspecified) the survival was 0% (active). Compound COc1ccc2c(c1)CC(C(=O)Nc1cc(OC)c(OC)c(OC)c1)CO2 (stereo unspecified) has a survival of 83%.
